Compound activity: PubChem, Broad Institute
Tgondii IFNg = inhibitors of Toxoplasma gondii growth with IFN-gamma | 69,000 tested, 3.8% active | activity change, negative = inhibition, % (concentration not given with the values) | Toxoplasma gondii growth in IFN-gamma-treated host cells; stronger effect = lower value; in the data active = activity change below about -70%, passing the limit was not always enough;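 note: host cells are HeLa cells infected with Toxoplasma gondii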
Starred values were filed as active, the others as inactive; i = inactive; ! = a repeat was not active. The full list was thinned out, with hits kept by preference.

SMILES	Tgondii IFNg
CN1CCN2CCN(S(=O)(=O)c3ccc(-c4cnco4)s3)CC2C1=O (centres undefined)	-57
COc1ccc(CNc2nc(C)nc(C)c2Oc2ccc(Cl)cc2Cl)cc1	-8
COc1cccc(CNC(=O)c2c(O)c3cccnc3n(-c3ccccc3)c2=O)c1	-66
CNc1nc(C)c(C(=O)N2CCCC(c3cc(=O)nc4n3CCC4)C2)s1 (centres undefined)	9
C[C@@H]1CN([C@@H](C)CO)S(=O)(=O)c2ccc(-c3cccc(C#N)c3)cc2O[C@H]1CN(C)C(=O)c1ccccc1	-99*
CN(C)CCNC(=O)CC1CC2(CCN(C(=O)N3CCOCC3)CC2)c2ccccc21 (centres undefined)	-3
Cc1cc(C)c(S(=O)(=O)N2CCC3(CC2)Nc2cc(F)ccc2-n2cccc23)c(C)c1	28
CN(C)CC(=O)N1CCc2ncnc(N3CCOCC3)c2CC1	-43
Cc1ccccc1Nc1nnc(-c2ccccc2)c(-c2ccccc2)n1	15
COc1cc2oc3cc(OC)c(OC)c(CC=C(C)C)c3c(=O)c2c(O)c1CC=C(C)C	8
COc1ccccc1CNC(=O)C1=C(C)C(=O)OC12CCN(S(=O)(=O)c1cccs1)CC2	23
CN1C(=O)CCc2cc(NS(=O)(=O)c3ccc(Cl)c(Cl)c3)ccc21	-87*
CC(C)C1=NOC(CNC(=O)c2cc(-c3cccn3C)n[nH]2)C1 (centres undefined)	27
Clc1ccccc1C(c1ccccc1)(c1ccccc1)n1ccnc1	-83*!
CN(C)C(=O)CNC(=O)c1ccc2nnc(C3CCN(Cc4ccccc4)C3)n2c1 (centres undefined)	-3
CCN1C[C@H]2CN(C(=O)Cc3ccccc3)CCC[C@]2(C(=O)O)C1	-1
CCCCCCCCCc1nc2c(=O)[nH]c3ccccc3c2o1	4
Cc1ccc(CN(C)C(=O)C(C)n2ccnc2C(C)C)o1 (centres undefined)	-3
O=C(CSCc1ccccc1Cl)NCc1cc(C2CC2)n[nH]1	60
CCN1C(=O)CCc2cc(NC(=O)C3CCCC3)ccc21	-8
CCCC(=O)Nc1ccc(-c2nc(Cn3cccn3)c(C)o2)cc1	13
COc1ccc(-c2nc3c(s2)CN(S(=O)(=O)c2cccc(F)c2)CC3)cc1OC	29
CN(C)CCN1C(=O)c2cccc3cc(N)cc(c23)C1=O	-77*
CN(CC(=O)Nc1cccnc1)S(=O)(=O)c1ccc(Cl)cc1	-53
CC(=O)Nc1sc2c(c1C#N)CCc1ccccc1-2	-90*
SMILES	Tgondii IFNg
CC1CCN(S(=O)(=O)c2ccc3c(c2)CCC(=O)N3CC(=O)N2CCOCC2)CC1	26
COc1ccc(-c2nc(CN(c3ccccc3)S(=O)(=O)c3ccccc3)c(C)o2)cc1OC	-41
CCOc1cccc(C2c3[nH]c4ccccc4c3CCN2C(=O)c2ccc3c(c2)OCO3)c1 (centres undefined)	i
CCN1c2cc(C)ccc2-n2cccc2C12CCN(C(=O)Nc1cc(OC)ccc1OC)CC2	-111*
CC(C)N1CCN(C)CC1c1nnc2ccc(C(=O)NCCc3ccccn3)cn12 (centres undefined)	4
COc1ccc(-c2noc(COc3cccnc3C)n2)c(OC)c1OC	-26
CCN1c2cc(C)ccc2-n2cccc2C12CCN(C(=O)Nc1cccc(C(F)(F)F)c1)CC2	-111*
COc1ccc(C)cc1NC(=O)c1c(O)c2ccccc2n(-c2ccccc2)c1=O	177
O=C(Nc1ccc(F)cc1)N1CC[C@H]2CN(Cc3ccncc3)S(=O)(=O)[C@@H]2CC1	-1
NCCCCCCNS(=O)(=O)c1cccc2ccccc12	3
CN1C(=O)C(CCC(=O)O)c2ccccc21 (centres undefined)	27
COc1ccc(CC(=O)N2CCC3(CC2)NC(=O)c2cc(C)ccc2N3C)cc1	-12
Cc1c(-c2csc(-c3ccc(Cl)cc3)n2)sc2ccccc12	35
OC(C#CC(O)(c1ccccc1)c1ccccc1)(c1ccccc1)c1ccccc1	-93*
CC1(C)NC(=O)N(CC(O)CN2C(=O)c3ccccc3C2=O)C1=O (centres undefined)	33
CCOC(=O)c1c(C)oc2cc(Br)c(OC(C)C(=O)OCC)cc12 (centres undefined)	-10
CC(C)c1ccc(S(=O)(=O)N2CCc3nc(-c4ccccc4)sc3C2)cc1	-98*
CCc1ccccc1S(=O)(=O)N1CCc2nc(-c3ccccc3)sc2C1	-68
O=C(c1cncc(-c2cc3ccccc3o2)n1)N1CCOCC1	-6
CC(=O)N1CCc2cc(C(O)CN3CCN(c4nsc5ccccc45)CC3)ccc21 (centres undefined)	67
Cc1cnn(Cc2nc(-c3ccc(NC(=O)c4cccc(F)c4)cc3)oc2C)c1	-75*
O=C(NCC1CC1)C1CN(Cc2cccs2)CC12CCOCC2 (centres undefined)	119
CC(=O)OC(C)C1CCC2C3CC[C@H]4CC(=O)CCC4(C)C3CCC12C (some centres undefined)	-97*
CC(C)c1noc(CCC(=O)N2CCN(c3nc4ccccc4s3)CC2)n1	0
Cc1oc(C2CCN(C(=O)Nc3cccc(Cl)c3C)CC2)nc1C(=O)N1CCCC1	34
SMILES	Tgondii IFNg
CNc1nc(-c2cc(NCc3ccccn3)nc3[nH]ccc23)nc2c1CCC2	25
CN1C(=O)c2cc(NC(=O)Nc3cccc(C#N)c3)ccc2OC[C@H]2O[C@@H](CC(=O)NCc3ccc(Cl)cc3)CC[C@@H]21	-5
Cc1cccc(C(=O)NCCc2csc(-c3ccccc3)n2)c1	152
C[C@@H]1CC=CC[C@@H](c2cccc(Cl)c2)NC(=O)[C@@H](Cc2ccccc2)N(C)C(=O)c2ccccc2O1 (mixture of isomers)	-63
FC(F)(F)c1ccc(N2CCN(Cc3cc(Cl)cc4c3OCOC4)CC2)nc1	-85*
COc1ccc(OCCNC(=O)c2cccs2)cc1	2
Cc1ccc(N2C(=O)CC(Sc3ccccn3)C2=O)cc1 (centres undefined)	-11
CCOc1cccc(-c2ccc(C(=O)NC)s2)c1	171
Cc1cccc(C)c1NC(=O)c1nnn(Cc2nc(-c3cccc(Cl)c3)oc2C)c1C	26
CC(C)CCN1C2(CCN(C(=O)Cc3cccnc3)C2)c2ccccc2S1(=O)=O (centres undefined)	-8
COC(=O)[C@@H](NCC(=O)Nc1ccc(C)cc1C)c1ccccc1	0
COc1ccc(NC(=O)c2nc(Nc3ccc(C)cc3)c3ccccc3n2)c(OC)c1	-112*
CCCC(=O)N1CCc2c([nH]c3ccccc23)C1c1ccc(C)cc1 (centres undefined)	-49
COC[C@H](NC(=O)c1cnc(C)s1)C(=O)N[C@@H](COC)C(=O)N[C@@H](Cc1ccccc1)C(=O)C1(C)CO1 (some centres undefined)	-77*
CC(=O)N1CCC(C(=O)NCc2ccccc2)(N(C(=O)c2ccc(C)cc2)c2ccc(C(C)C)cc2)CC1	-98*
O=C(Cn1c(=O)cc(-c2nc(C3CC3)no2)c2ccccc21)NCc1cccc(Cl)c1	-10
CCc1nc(SCC(=O)N2CCCC3(CCNCC3)CC2)n[nH]1	34
Cc1cc(C(=O)Nc2ccc3c(c2)C(=O)N(C)[C@@H]2CC[C@@H](CC(=O)NCc4ccc(-c5ccccc5)cc4)O[C@@H]2CO3)no1	-60
CC(C)(C)c1ccc(C(=O)Nc2ccc3oc(-c4ccccc4)nc3c2)cc1	-84*
O=C(CCC(=O)N1CC(=O)Nc2ccccc21)Nc1cccc(-n2cccn2)c1	1
O=C(O)CCc1ccc(NCc2cccc(Oc3ccccc3)c2)cc1	14
Fc1cccc(CN2CCN(Cc3ccc4cccc(Cl)c4n3)CC2)c1	-4
